D2 PAM-1: D2 dopamine receptor (human) potentiation; P14416; HEK293 T-REx D2, calcium flux, EC20 dopamine potentiation; potentiation, % at 10 µM; 340,000 tested, 0.34% active; AID 485347;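 active = potentiation over 3 SD above the plate norm, cut at about 30% in these data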; also: 0% is about no effect
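Primary screen. Calcium kinetics in induced HEK293 T-REx D2 cells: compound pre-addition 180 s, EC20 dopamine, 180 s more.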
D2 ag-1: D2 dopamine receptor (human) agonism | P14416 | HEK293 T-REx D2 cells, calcium flux agonist mode | activation, % at 2 µM | 340,000 tested, 0.53% active;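 active = activation over 3 SD above normal in the single-dose calcium agonist read, cut at about 30% in these data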; also: 0% is about no effect
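Agonism is scored from calcium flux in a force-coupled, inducible HEK293 cell line expressing D2, read kinetically for 180 s after compound addition against dopamine controls.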
D2 PAM-2: human D2 receptor positive allosteric modulation; AID 624464; DiscoveRx D2 beta-arrestin cells, luminescence, 90 min; 100% = 57 uM dopamine signal; P14416; 360,000 tested, 0.23% active; potentiation, % (test concentration not listed); in the data active = potentiation above about 50%; inconclusive = mostly about 30% to 49%
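PathHunter beta-arrestin assay in DiscoveRx D2 cells. Compounds were added with an EC20 of dopamine (50 nM final) for 90 min at 37 deg C. Luminescence was read 1 h after detection reagent, with 57 uM dopamine as the EC100 control.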
D2 ag-2: agonists of human D2 dopamine receptor (beta-arrestin). P14416. DiscoveRx PathHunter D2 beta-arrestin, luminescence, 90 min; 100% = 57 uM dopamine signal. activation, % (test concentration not listed). 360,000 tested, 0.084% active. AID 624465; in the data active = activation above about 40%; inconclusive = between about 15% and that limit
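DiscoveRx PathHunter D2 beta-arrestin cells (2,100/well) attached overnight, then compound-stimulated 90 min at 37 C in HBSS/10 mM HEPES/0.1% Tween-20 buffer; beta-galactosidase complementation read by luminescence after 1 h at ambient temperature. Dopamine 57 uM final (EC100) as control.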
D2 antagonist: D2 dopamine receptor (human) antagonism. HEK293 TREx D2 cells, calcium flux, dopamine EC80. inhibition, % at 10 µM. 340,000 tested, 2% active; in the data active = inhibition above about 30%; inactive = below that, where a call was filed; also: 0% is about no effect
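Read-out: kinetic calcium fluorescence (1 cycle/s) in inducible HEK293 T-REx D2 cells after an EC80 dopamine addition that followed 180 s compound preincubation. Loss of the dopamine response indicates antagonism.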
D3 ag: D3 receptor agonism confirmed, beta-arrestin readout | AID 720506 | DiscoveRx D3 beta-arrestin cells, luminescence, 90 min | shares compounds with D2 ag-1 | 2,300 tested, 4% active | Potency, µM (titrated, usually from 76.9 µM), inactives show at the top dose activation, actives largely listed as activators;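 also: potency is read from the fitted curve at half-maximal effect; 100% = dopamine control response; nearly all actives have a fitted effect of over 70% in size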
Target sequence (P35462 whole entry, looked up): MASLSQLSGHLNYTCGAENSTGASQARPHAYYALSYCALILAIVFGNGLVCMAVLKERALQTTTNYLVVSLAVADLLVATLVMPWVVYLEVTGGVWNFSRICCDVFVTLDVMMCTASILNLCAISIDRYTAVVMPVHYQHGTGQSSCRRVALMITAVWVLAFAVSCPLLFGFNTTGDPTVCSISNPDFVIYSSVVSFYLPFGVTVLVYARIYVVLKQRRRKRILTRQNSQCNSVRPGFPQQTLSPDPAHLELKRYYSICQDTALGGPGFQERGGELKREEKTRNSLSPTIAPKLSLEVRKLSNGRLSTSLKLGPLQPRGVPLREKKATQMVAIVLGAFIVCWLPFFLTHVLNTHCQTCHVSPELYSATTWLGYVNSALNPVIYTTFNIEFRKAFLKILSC
D2 ag-3: D2 receptor agonism, beta-arrestin counterscreen; shares compounds with D2 ag-1; DiscoveRx PathHunter D2 beta-arrestin, luminescence, 90 min; response scale: percent relative to full dopamine signal; Potency, µM (titrated, usually from 76.9 µM), for the others: at the top dose activation, actives largely listed as activators; 2,300 tested, 5.9% active; also: potency is read from the fitted curve at half-maximal effect; % of control where 0% means no effect; nearly all actives have a fitted effect of over 70% in size
* = called active by the depositor; ? = inconclusive; . = no result shown; ! = not active in a repeat. A selection: hits, their analogues and other compounds. The true share with any hit is near 2.4%. Unless noted, calls follow the shape of the dose curve; as a rule, active = well fitted activation curve with a large enough effect; inconclusive = small, poorly fitted or top-dose-only effect; inactive = flat fitted curve, though single readings scatter.

SMILES	D2 PAM-1	D2 ag-1	D2 PAM-2	D2 ag-2	D2 antagonist	D3 ag	D2 ag-3
COc1ccccc1N1CCN(C2CCN(S(=O)(=O)c3ccc(NC(C)=O)cc3)CC2)CC1	-16	49*	-16	?	32*	-13%	20%
O=c1[nH]cnc2sc3c(c12)CCN(Cc1ccccc1)C3	-15	62*	8	?	18	1%	1%
CC(C)Oc1ccc(C2c3c(oc4ccccc4c3=O)C(=O)N2CCCN2CCOCC2)cc1 (stereo not given)	16	-1	-10	2	19	.	.
O=S(=O)(c1ccc(NC(=S)N/N=C/c2c3ccccc3cc3ccccc23)cc1)N1CCOCC1	8	0	-12	2	24	29%	13%
COC(=O)Cn1nc(C)c2c(C)n(-c3ccccc3)nc2c1=O	0	0	.	.	.	.	.
O=C(O)CCC(=O)OCCN(Cc1ccc(Oc2ccc([N+](=O)[O-])cc2)cc1)C(=O)C(Cl)Cl	.	.	-20	-3	.	.	.
Cc1ccc(CCNC(=O)c2ccc(CSc3nc4ccncc4n3Cc3ccc(F)cc3)cc2)cc1	7	.	.	.	.	.	.
Cc1cccn2c(Nc3ccccc3)c(-c3cccs3)nc12	21	-1	.	.	.	.	.
CC(NC(=O)CCC(=O)N1CCCCCC1)c1ccccc1 (stereo not given)	-23	44*	3	0	10	-1%	-2%
CC(C)CNC(=O)CN(C1CCCCC1)S(=O)(=O)c1ccccc1	-8	0	-2	-3	25	-7%	-2%
O=C(c1cccs1)N1CCN(CCc2ccccc2)CC1	-13	43*	-14	6	42*	15%	15%
COc1ccc(Cn2nnnc2CN2CCc3ccccc3C2)cc1	-11	57*	11	?	34*	6%	?
CCc1cccc(NC(=O)c2cn3c4c(ccc(Cl)c4c2=O)OC(C)C3)c1 (stereo not given)	.	2	.	.	.	.	.
CCN(CC)CCCn1c(=S)[nH]c2ncccc2c1=O	-16	50*	8	4	48*	-6%	6%
CC(=O)Nc1ccc(C2=CC(=O)CC(C)(C)C2)cc1	1	-1	-7	-10	-4	-5%	-1%
Cc1cc(C)cc(NC(=O)c2cc(C)nn2C)c1	-14	34*	-6	-5	2	3%	-1%
CCCCSc1nnc2c(n1)OC(c1ccc(C)s1)Nc1ccccc1-2 (stereo not given)	-2	-1	.	.	.	.	.
CCOC(=O)N1CCC(N2CCN(S(=O)(=O)CC)CC2)CC1	-3	0	-12	2	-4	.	.
CCCOc1ccc(OC(=O)c2c(-c3ccccc3Cl)noc2C)cc1	-5	0	.	.	.	.	.
CN(CC(=O)NCCN1CCN(c2ccccc2)CC1)S(=O)(=O)c1ccc2c(c1)CCC(=O)N2	-22	82*	-6	1	75*	?	?
CCOC(=O)CSC1=Nc2ccccc2C2=NC(CCC(=O)NCc3ccccc3)C(=O)N12 (stereo not given)	-3	0	.	.	.	.	.
Cn1nc(C(F)(F)F)c(C#N)c1N1CCN(c2ccccn2)CC1	-1	11	-3	0	-33	12%	17%
c1ccc(N2CCN(C3CCSC3)CC2)cc1 (stereo not given)	-35	41*	-18	4	18	-9%	10%
CC1=C(C(=O)OC2CCCCC2)C(c2cccnc2)n2nnnc2N1 (stereo not given)	-19	61*	-2	0	-4	18%	11%
CCC(C)c1ccc(OCC(=O)Nc2cccc(C(=O)Nc3ccc(C(=O)O)cc3)c2)cc1 (stereo not given)	-26	64*	-12	3	5	22%	1%
SMILES	D2 PAM-1	D2 ag-1	D2 PAM-2	D2 ag-2	D2 antagonist	D3 ag	D2 ag-3
C/C(=N\NC(=O)c1ccc(-c2ccccc2)cc1)C1C(=O)c2ccccc2C1=O	-14	32*	1	4	84*	2%	-1%
N#C/C(=C\c1ccc(-c2ccccc2C(=O)O)o1)c1nc2ccccc2[nH]1	5	8	2	-9	-17	3%	-3%
CCOC(=O)C1CCCN(C(=O)Cn2nc(C)n3c(cc4c(OC)cccc43)c2=O)C1 (stereo not given)	-1	19	8	?	5	?	27%
CCN1CCc2c(sc(NC(=O)c3ccc(C(=O)c4ccccc4)cc3)c2C(N)=O)C1	-19	74*	-9	-3	5	-8%	2%
Cc1ccc(CSCC(=O)NCc2cccnc2)cc1	-3	-1	-3	0	-1	.	.
CC(=O)c1cc2c(cc1NC(=O)c1c(C)nn(-c3ccc(C)cc3)c1-n1cccc1)OCO2	-2	0	.	.	.	.	.
COc1ccccc1C1(O)CCN(CC(=O)Nc2nc(-c3ccccc3)cs2)CC1	-16	32*	-14	2	-3	1%	20%
Cc1c(NC(=O)c2ccc(-c3ccc(F)cc3)o2)cccc1-c1nc2ncccc2o1	-6	0	.	.	.	.	.
CCN1CCC(N2CCN(c3ccc(F)cc3)CC2)CC1	-3	1	-4	0	-8	.	.
O=C(CCCCn1c(=O)c2ccccc2n(Cc2ccc(Cl)cc2)c1=O)NCc1ccccc1Cl	2	1	.	.	.	.	.
CCOC(=O)N1CCC(N2CCCC(C(=O)c3cccc(OC)c3)C2)CC1 (stereo not given)	-24	50*	-30	3	40*	-10%	3%
COc1ccc(-c2nc3cc(C(C)C)ccc3o2)cc1NC(=O)c1ccccc1[N+](=O)[O-]	15	0	.	.	.	.	.
CCOC(=O)c1c(-c2ccc(Cl)cc2)csc1NC(=O)CNCc1ccco1	-26	51*	-6	-1	18	-4%	-1%
O=C(c1cccc2ccccc12)N1CCC(N2CCN(c3ccccc3)CC2)CC1	-22	77*	16	7	75*	1.4µM*	?
COc1ccc(CCNC(=O)CNCC(c2ccccc2)N(C)C)cc1OC (stereo not given)	-14	33*	-7	7	-2	8%	11%
COc1ccccc1NC(=O)CSc1oc(-c2ccccc2)nc1S(=O)(=O)c1ccc(C)cc1	-8	2	.	.	.	.	.
COc1cc(Cl)c(C)cc1NC(=O)Cn1cc(S(=O)(=O)N2CCC(C)CC2)c2ccccc2c1=O	11	-1	.	.	.	.	.

Screening results deposited in PubChem BioAssay by National Center for Advancing Translational Sciences (NCATS).
